# Values without a mark were called inactive. Calls of active or inactive are those of the source. Cut-off not given; nearly all actives show IC50 up to about 87 µM.
# Assay: rhodamine 123 fluorescence quenching, dose response, artefact control for mitochondrial permeability transition pore inhibitor project, biochemical, dry powder samples (AID 720723)
# Settings: Rhodamine 123 fluorescence quenching counterscreen, cell-free
row,Structure (SMILES),IC50
1,COc1ccc(C)c2sc(N(CCCN(C)C)C(=O)CS(=O)(=O)c3ccc(F)cc3)nc12,87.8 µM (active)
2,CCN(CC)c1ccc(NC(=O)c2cc(Cl)ccc2OC)cc1,41.2 µM (active)
3,Cc1cc(C)c2nc(N(CCCN(C)C)C(=O)c3ccc(S(=O)(=O)N4CCCCCC4)cc3)sc2c1,20.9 µM (active)
4,CN(C)CCCN1c2ccccc2Sc2ccc(Cl)cc21,> 100 µM
5,CN1CCC[C@@H]1CCO[C@](C)(c1ccccc1)c1ccc(Cl)cc1,27.5 µM (active)
6,Cc1ccc2nc(N(CCCN(C)C)C(=O)CCc3ccccc3)sc2c1,34.1 µM (active)
7,Cc1cc(C)c2nc(N(CCCN(C)C)C(=O)C3=COCCO3)sc2c1,> 101 µM
8,Cc1ccc2nc(N(CCN(C)C)C(=O)/C=C/c3cccs3)sc2c1,> 100 µM
9,COc1cc(CNCCO)cc(Cl)c1OCc1ccccc1Cl,31.5 µM (active)
10,C=CCNCCCOc1ccc(C)cc1Br,69.6 µM (active)
11,C=CCNCCOCCOc1ccc(Cl)cc1C(C)(C)C,21.9 µM (active)
12,CC(C)(C)c1ccccc1OCCCCCNCCO,42.8 µM (active)
13,CCOC(=O)N1CCN(S(=O)(=O)c2ccc(C(=O)N(CCCN(C)C)c3nc4c(C)c(C)ccc4s3)cc2)CC1,56.8 µM (active)
14,O=C(CC1NCCc2ccccc21)Nc1ccc(Cl)cc1 (stereo not given),82.4 µM (active)
15,COc1ccc(-n2cc(CNC3CCN(C)CC3)c(-c3cccc(F)c3)n2)cc1,> 100 µM
16,COc1ccc(Cl)cc1C(=O)Nc1ccc(CN2CCCCC2)cc1,85.9 µM (active)
17,COc1cc(NC(=O)c2cc(-c3cccc(O)c3)on2)cc(OC)c1OC,> 100 µM
18,CC1CCCN(CCC(=O)c2ccc(Br)cc2)C1 (stereo not given),85.8 µM (active)
19,N#Cc1c(NCCN)nc(-c2ccco2)c2c1CCCC2,82.5 µM (active)
20,COCCCNCCCOc1ccc(Cl)cc1C(C)(C)C,42.3 µM (active)
21,CNCCC=C1c2ccccc2CCc2ccccc21,> 100 µM
22,N=c1sccn1CC(=O)Nc1cccc(Oc2ccccc2)c1,54.4 µM (active)
23,C=CCNCCOc1ccc(C(C)(C)c2ccccc2)cc1,41.6 µM (active)
24,COC(=O)c1c(NC(=O)C2CCCCC2)sc2c1CC(C)(C)NC2(C)C,48.1 µM (active)
25,CCN(CC)CCCN=Cc1c(O)n(Cc2ccccc2)c(=O)c2ccccc12,> 100 µM
